4 molecules from PubChem BioAssay (EPA / NIEHS) can be followed below.

Read-out in experiment [1]: Monokine induced gamma interferon (MIG), CXCL9 (gene 4283)
Kind of experiment: BSK_hDFCGF_MIG: BioMAP Diversity Plus: hDFCGF Assay for Monokine induced gamma interferon (MIG) Biomarker Activity (AID 2283063). Conditions: primary human foreskin fibroblasts; actives raise or lower the signal. In a few lines:
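Human primary foreskin fibroblasts in the hDFCGF system, exposed to test chemical for 24 h; MIG measured by ELISA. Bidirectional curve fitting against DMSO negative control as activity baseline.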

Read-out in experiment [2]: Vascular cell adhesion molecule 1 (VCAM1), VCAM1 (gene 7412)
Kind of experiment: BSK_hDFCGF_VCAM1: BioMAP Diversity Plus: hDFCGF Assay for Vascular cell adhesion molecule 1 (VCAM1) Biomarker Activity (AID 2283065).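 For AC50: VCAM-1 protein level quantified by ELISA after 24 h chemical exposure.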 Conditions: primary human foreskin fibroblasts; actives raise or lower the signal. Put shortly: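 ELISA readout of VCAM-1 on human dermal fibroblast primary cultures, 24 h after chemical exposure. Gain or loss of signal fitted in both directions against DMSO baseline.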

Read-out in experiment [3]: Plasminogen activator inhibitor-1 (PAI1), SERPINE1 (gene 5054)
The experiment can be described thus: BSK_hDFCGF_PAI1: BioMAP Diversity Plus: hDFCGF Assay for Plasminogen activator inhibitor-1 (PAI1) Biomarker Activity (AID 2283066). To be noted: primary human foreskin fibroblasts; actives raise or lower the signal. Put shortly:
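Fibroblasts from human foreskin were treated with test chemical. After 24 h, PAI-1 was measured by ELISA. Activity was fitted in both directions relative to DMSO.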

Read-out in experiment [4]: Intercellular Adhesion Molecule 1 (ICAM1), ICAM1 (gene 3383)
Kind of experiment: BSK_KF3CT_ICAM1: BioMAP Diversity Plus: KF3CT Assay for Intercellular Adhesion Molecule 1 (ICAM1) Biomarker Activity (AID 2283067). Conditions: primary human keratinocytes with fibroblasts; actives raise or lower the signal. In a few lines: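 Cell-surface ICAM-1 was measured by ELISA 24 h after dosing primary human skin keratinocytes co-cultured with fibroblasts. Parallel SRB staining tracked overt cytotoxicity. Gain or loss of signal was fitted relative to DMSO.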

Read-out in experiment [5]: Interferon-gamma inducible Protein 10 (IP10), CXCL10 (gene 3627)
The experiment can be described thus: BSK_KF3CT_IP10: BioMAP Diversity Plus: KF3CT Assay for Interferon-gamma inducible Protein 10 (IP10) Biomarker Activity (AID 2283068). Conditions: primary human keratinocytes with fibroblasts; actives raise or lower the signal. Put shortly: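 Signal is secreted/surface IP-10 by ELISA in a human primary skin co-culture of keratinocytes and foreskin fibroblasts, taken 24 h post-dosing; DMSO served as negative control.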

The nature of experiment [6]: BSK_KF3CT_SRB: Viability Assessment in the BioMAP Diversity Plus: KF3CT Assay (AID 2283069).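 Note: read 24 h after compound addition.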 To be noted: primary human keratinocytes with fibroblasts. In a few lines:
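Overt cytotoxicity is assessed as total protein by sulforhodamine B staining in parallel human skin co-cultures at 24 h after dosing. DMSO serves as negative control and baseline.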

Read-out in experiment [7]: Interleukin-1 alpha (IL1a), IL1A (gene 3552)
The experiment can be described thus: BSK_KF3CT_IL1a: BioMAP Diversity Plus: KF3CT Assay for Interleukin-1 alpha (IL1a) Biomarker Activity (AID 2283070). To be noted: primary human keratinocytes with fibroblasts; actives raise or lower the signal. Put shortly: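 Readout is IL-1a level by ELISA, compared bidirectionally with DMSO as baseline. Cells: human keratinocytes co-cultured with foreskin fibroblasts, harvested 24 h post-dose.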

Read-out in experiment [8]: TIMP metallopeptidase inhibitor 2 (TIMP2), TIMP2 (gene 7077)
Kind of experiment: BSK_KF3CT_TIMP2: BioMAP Diversity Plus: KF3CT Assay for TIMP metallopeptidase inhibitor 2 (TIMP2) Biomarker Activity (AID 2283071). To be noted: primary human keratinocytes with fibroblasts; actives raise or lower the signal. In a few lines:
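Chemicals were dosed onto human skin primary co-cultures of keratinocytes and foreskin fibroblasts, and TIMP-2 was measured by ELISA after 24 hours. Activity in either direction was fitted relative to DMSO.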

Read-out in experiment [9]: Transforming growth factor beta 1 (TGFb1), TGFB1 (gene 7040)
Kind of experiment: BSK_KF3CT_TGFb1: BioMAP Diversity Plus: KF3CT Assay for Transforming growth factor beta 1 (TGFb1) Biomarker Activity (AID 2283072). Conditions: primary human keratinocytes with fibroblasts; actives raise or lower the signal. Put shortly: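 KF3CT co-culture (keratinocytes + fibroblasts), 24 h exposure → TGF-b1 ELISA → bidirectional fit, DMSO = baseline. Parallel SRB total-protein staining (0.1% SRB, 10% TCA fixation, 560 nm) for cytotoxicity.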

Read-out in experiment [10]: Matrix Metallopeptidase 9 (MMP9), MMP9 (gene 4318)
Kind of experiment: BSK_KF3CT_MMP9: BioMAP Diversity Plus: KF3CT Assay for Matrix Metallopeptidase 9 (MMP9) Biomarker Activity (AID 2283074).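 For AC50: MMP9 protein level quantified by ELISA in the co-culture.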 To be noted: primary human keratinocytes with fibroblasts; actives raise or lower the signal. In a few lines: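 Values come from bidirectional fitting relative to DMSO of MMP-9 levels, which were measured by ELISA. Measurements were taken 24 h after chemical dosing of a keratinocyte and foreskin fibroblast co-culture.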

Read-out in experiment [11]: urokinase plasminogen activator (uPA), PLAU (gene 5328)
The experiment can be described thus: BSK_KF3CT_uPA: BioMAP Diversity Plus: KF3CT Assay for urokinase plasminogen activator (uPA) Biomarker Activity (AID 2283075). To be noted: primary human keratinocytes with fibroblasts; actives raise or lower the signal. In a few lines: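 Values derive from bidirectional fitting against DMSO controls. Keratinocyte/foreskin fibroblast co-cultures received chemical; 24 h later uPA was detected by ELISA, with SRB total-protein staining in parallel wells for overt cytotoxicity.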

Read-out in experiment [12]: CD40, CD40 (gene 958)
Kind of experiment: BSK_LPS_CD40: BioMAP Diversity Plus: LPS Assay for CD40 Biomarker Activity (AID 2283076). To be noted: primary human HUVEC with PBMC; actives raise or lower the signal. Put shortly: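 In the LPS system of human endothelial cells with peripheral blood mononuclear cells, CD40 levels were read by ELISA 24 h post-treatment. Signal changes in either direction were fitted against the DMSO baseline, with parallel SRB protein staining.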

Read-out in experiment [13]: E-selectin (Homo sapiens) (UniProt P16581)
The experiment can be described thus: BSK_LPS_Eselectin: BioMAP Diversity Plus: LPS Assay for Eselectin Biomarker Activity (AID 2283077). To be noted: primary human HUVEC with PBMC; actives raise or lower the signal. Put shortly: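 E-selectin ELISA on LPS-stimulated endothelial cell/PBMC co-cultures, read 24 h post-treatment; gains and losses fitted against DMSO. Parallel SRB staining (0.1% SRB after 10% TCA fixation, 560 nm) flags overt cytotoxicity.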

Read-out in experiment [14]: Interleukin-8 (IL8), CXCL8 (gene 3576)
Kind of experiment: BSK_LPS_IL8: BioMAP Diversity Plus: LPS Assay for Interleukin-8 (IL8) Biomarker Activity (AID 2283078). Conditions: primary human HUVEC with PBMC; actives raise or lower the signal. Put shortly: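 ELISA read-out of IL-8 after 24 h chemical treatment of LPS-activated endothelial/PBMC human primary co-cultures. Changes either up or down relative to DMSO; overt cytotoxicity checked by sulforhodamine B staining in parallel wells.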

Experiment [15] can be described thus: BSK_LPS_SRB: Viability Assessment in the BioMAP Diversity Plus: LPS Assay (AID 2283079).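 Note: total protein by sulforhodamine B absorbance as a cytotoxicity measure; measured one day after compound addition.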 Conditions: primary human HUVEC with PBMC. In a few lines: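 SRB viability endpoint: cells fixed with 10% TCA, stained with 0.1% SRB, read at 560 nm, 24 h post-dose. HUVEC/PBMC co-culture; signal change in either direction scored relative to DMSO.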
Read-out in experiment [16]: Interleukin-1 alpha (IL1a), IL1A (gene 3552)
Kind of experiment: BSK_LPS_IL1a: BioMAP Diversity Plus: LPS Assay for Interleukin-1 alpha (IL1a) Biomarker Activity (AID 2283080). To be noted: primary human HUVEC with PBMC; actives raise or lower the signal. Put shortly:
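Readout is IL-1a level by ELISA, 24 h post-dose, fitted as gain or loss relative to DMSO. System: LPS-activated human primary co-culture of vascular endothelium and peripheral blood mononuclear cells, with parallel SRB total-protein cytotoxicity.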

Read-out in experiment [17]: Monocyte Chemoattractant Protein-1 (MCP1), CCL2 (gene 6347)
Kind of experiment: BSK_LPS_MCP1: BioMAP Diversity Plus: LPS Assay for Monocyte Chemoattractant Protein-1 (MCP1) Biomarker Activity (AID 2283081).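 For AC50: secreted MCP-1 protein quantified by ELISA in culture supernatant.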 To be noted: primary human HUVEC with PBMC; actives raise or lower the signal. In a few lines: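 Secreted MCP-1 read by ELISA at 24 h post-dosing in an LPS-activated co-culture of endothelial cells with peripheral blood mononuclear cells. Fits run in both directions, DMSO as baseline; parallel SRB staining tracks overt cytotoxicity.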

The nature of experiment [18]: BSK_LPS_PGE2: BioMAP Diversity Plus: LPS Assay for Prostaglandin E2 (PGE2) Biomarker Activity (AID 2283082).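 For AC50: secreted prostaglandin E2 measured by ELISA in LPS-stimulated co-culture.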 Conditions: primary human HUVEC with PBMC; actives raise or lower the signal. Put shortly:
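Compounds were added to the LPS co-culture of endothelium and PBMC, and PGE2 was measured by ELISA after 24 h. Responses in either direction were fitted with DMSO as baseline.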

Read-out in experiment [19]: C-C motif chemokine 2 (Homo sapiens) (UniProt P13500)
Kind of experiment: BSK_KF3CT_MCP1: BioMAP Diversity Plus: KF3CT Assay for Monocyte Chemoattractant Protein 1 (MCP1/CCL2) Biomarker Activity (AID 2283073). Conditions: primary human keratinocytes with fibroblasts; actives raise or lower the signal. In a few lines: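 ELISA read-out of MCP-1, 24 h post-dose, in primary human skin keratinocytes co-cultured with fibroblasts. Parallel SRB staining monitors cytotoxicity; changes fitted both directions relative to DMSO.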

Structures are written as SMILES. Calls of active or inactive are those of the source. Rule for the calls: active = hit-call score of the fitted dose curve at least 0.9, where 1 is the maximum; inactive = score below 0.9.

Sequence of E-selectin (Homo sapiens) (P16581 whole entry, looked up): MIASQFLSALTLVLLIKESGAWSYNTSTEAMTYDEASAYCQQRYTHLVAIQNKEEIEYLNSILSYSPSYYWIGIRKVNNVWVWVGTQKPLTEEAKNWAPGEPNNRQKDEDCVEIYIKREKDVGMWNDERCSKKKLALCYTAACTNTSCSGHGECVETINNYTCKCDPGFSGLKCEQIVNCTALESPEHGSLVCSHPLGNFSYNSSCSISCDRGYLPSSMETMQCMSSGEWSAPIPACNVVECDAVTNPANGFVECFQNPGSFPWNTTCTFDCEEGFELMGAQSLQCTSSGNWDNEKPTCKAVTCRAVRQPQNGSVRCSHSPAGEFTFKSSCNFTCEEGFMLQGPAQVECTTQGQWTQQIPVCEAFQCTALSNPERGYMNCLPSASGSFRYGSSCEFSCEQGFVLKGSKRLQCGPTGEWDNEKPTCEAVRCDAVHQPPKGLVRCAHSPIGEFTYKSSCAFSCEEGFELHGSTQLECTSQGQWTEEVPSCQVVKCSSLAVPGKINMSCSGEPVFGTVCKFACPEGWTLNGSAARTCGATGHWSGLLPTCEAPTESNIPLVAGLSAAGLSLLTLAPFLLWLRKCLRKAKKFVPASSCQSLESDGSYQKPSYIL

On to `CCN(CC)C(=O)C(Cl)=C(C)OP(=O)(OC)OC`, for which the outcome in experiment [1], in [2], in experiment [3], in experiment [4], in [5] and in [6] was inactive. Moreover, the result in experiment [7], in experiment [8], in experiment [9], in experiment [10], in experiment [11] and in experiment [12] was inactive. For the same molecule, the outcome in experiment [13], in experiment [14], in [15], in [16], in experiment [17] and in experiment [18] was inactive.
Usually AC50 stands for the concentration at which the activity in the assay is half-maximal. As for `O=C1C=CC(=O)c2ccccc21`, the half-maximal activity concentration (AC50) was 1.68 µM (active) in experiment [1]; 1.2 µM (active) in experiment [2]; 1.53 µM (active) in [3]; 2.71 µM (active) in experiment [4]; 2.81 µM (active) in [5]; 2.04 µM (active) in experiment [7]. The concentration at half-maximal activity (AC50) was 1.67 µM (active) in experiment [8]; 1.81 µM (active) in experiment [9]; 5.16 µM (active) in experiment [10]; 2.86 µM (active) in [11]; 1.37 µM (active) in experiment [12]; 1.44 µM (active) in [13]. Moreover, the AC50 in [14] is 1.37 µM (active); in experiment [15], 5.33 µM (active); in experiment [16] it was 1.07 µM (active); in experiment [17], 2.7 µM (active). The result in [6] and in [18] was inactive.
For the molecule `Cc1ccccc1OP(=O)(Oc1ccccc1)Oc1ccccc1`, the AC50 in experiment [1] was 20 µM (active); in [2], 5.06 µM (active); in experiment [7] it was 20 µM (active); in [8], 14.4 µM (active); in [9] it was 0.016 µM (active); in experiment [10], 8.99 µM (active). Moreover, the concentration at half-maximal activity (AC50) in experiment [12] is 15.7 µM (active); in experiment [13] it was 29.2 µM (active); in experiment [15], 20 µM (active); in experiment [16], 28.1 µM (active); in [17] it was 20 µM (active). In addition, the outcome in experiment [3], in experiment [4], in experiment [5], in [6], in experiment [11] and in [14] was inactive. The result in experiment [18] was inactive.
In the case of `Oc1cccc(-c2ccccc2)c1`, the outcome in [1], in experiment [3], in experiment [4], in experiment [5], in experiment [6] and in [9] was inactive. Also, the result in experiment [19], in experiment [11], in experiment [14] and in experiment [16] was inactive. Besides, the AC50 in [2] was 31.6 µM (active); in [7], 20 µM (active); in experiment [8], 35 µM (active); in experiment [10] it was 31.5 µM (active); in [12], 20 µM (active); in experiment [13], 32.5 µM (active). Further, the results for the AC50 in experiment [15], in experiment [17] and in experiment [18] were 29.8 µM (active), 4.9 µM (active) and 8.25 µM (active), respectively.
